# PERK inh – block of dimerizer-induced PERK translation repression, primary screen, PERK inhibitor project, CHO PERK-DD cells, SEAP luminescence, HTS; inhibition, % at 5.6 µM; actives 0.17% (n = 220,000); Eukaryotic translation initiation factor 2-alpha kinase 3 (Homo sapiens), Q9NZJ5; CHO PERK-DD fusion, SEAP luminescence translation reporter;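 active means inhibition above the mean inhibition of all tested compounds plus 3 SD, set separately per screening campaign, cut at about 2.9% in these data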;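 further: PERK kinase domain activated by AP20187 dimerizer at 100 nM; 0% = DMSO with dimerizer and 100% = rapamycin at 8.4 µM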
# eIF4H inh – human eIF4H binding inhibitors, primary screen, translation initiation inhibitor project, biochemical, uHTS, fluorescence polarization; inhibition, % at 35 µM; eIF4H fluorescence polarization binding assay; actives 0.94% (n = 290,000); AID 2012, 2009; Eukaryotic translation initiation factor 4H (Homo sapiens), Q15056;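 further: calls also rest on retests at 20 µM and on dose response follow-up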
# PABP FP inh – PABP poly(A) RNA binding inhibitors, primary screen, biochemical, fluorescence polarization, uHTS | Polyadenylate-binding protein 1 (Homo sapiens), P11940 | calls only at 35 µM | actives 1% (n = 290,000) | AID 2014, 2009;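 further: calls also rest on retests at 20 µM and on dose response follow-up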
# eIF4E-4G inh – eIF4E–eIF4G protein interaction inhibitors, primary screen, biochemical, uHTS, TR-FRET, eIF4GI fragment; Eukaryotic translation initiation factor 4E (Mus musculus) + Eukaryotic translation …; TR-FRET eIF4E-eIF4GI(517-606) binding, 2 h; inhibition, % at 21.7 µM; actives 0.37% (n = 220,000); AID 782, 2007;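 active means inhibition above about 30%, limit read from the data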;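 further: 0% = full FRET control wells and 100% = background wells lacking eIF4GI fragment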
# MLLE-PAM2 inh – inhibitors of PABP1 MLLE–PAM2 peptide binding, primary screen, biochemical, fluorescence polarization, FITC-PAM2, GST-MLLE. inhibition, % at 20 µM. actives 0.36% (n = 360,000). AID 588489, 2011; in the data active means inhibition above about 35%, passing the limit was not always enough;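 further: plate controls were DMSO wells with GST-MLLE for no effect and wells lacking GST-MLLE protein for full effect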
# Starred values were filed as active, the others as inactive; i = inactive; ? = inconclusive; . = no result given; + = active, no number; [ ] = remark or other dose. Only some compounds are listed: those with a hit (about 1.6% of all), similar ones and a draw of the others. Unless noted, how the calls were made is not given here.
SMILES,PERK inh,eIF4H inh,PABP FP inh,eIF4E-4G inh,MLLE-PAM2 inh
CCOC(=O)Cc1c(C)nc2c(-c3ccccc3)c(-c3ccccc3)[nH]n2c1=O,0.4,-1.8,i,-3.2,-11.3
COc1ccc(-c2noc(CSc3nc(N)c(-c4ccccc4)c(=O)[nH]3)n2)cc1OC,-0.4,-6.1,i,46.1*[fluorescence artefact?],-2.2
COc1ccc(C)cc1NC(=S)N1CCN(S(C)(=O)=O)CC1,1.7,-7.1,i,13.6,-7.4
CN(C)CCCn1c(N)c(C#N)c2nc3ccccc3nc21,0.1,?,?,-3.7,66.8
CC(C)NCc1cccc([N+](=O)[O-])c1,0.8,7.1,i,-0.5,0.2
Cc1cccn2c(=O)c3cc(C(=O)NCCCn4ccnc4)n(C)c3nc12,-0.4,90.8*,+,10.2,15.1
COC(=O)CCN1CCC2CC1c1cc(-c3cccc(C)c3)ccc12 (centres undefined),.,.,.,.,-14.4
Cc1cc(C=O)c(C)n1-c1ccc(N2CCCC2)c([N+](=O)[O-])c1,-0.1,-8.5,i,-0.7,16.6
CCCC(=O)Nc1nnc(-c2ccco2)s1,-0.3,24.1,i,13.1,11.1
O=C(O)c1cccc(Nc2c3ccccc3nc3ccccc23)c1,.,4.4,i,.,-1.8
Cc1c(C(=O)O)cccc1-c1ccc(/C=N/n2cnnc2)o1,.,53.0*,+,.,-22.4
Cc1ccc(S(=O)(=O)NC(=O)NN2CC3CCCC3C2)cc1 (centres undefined),.,-1.8,i,.,-10.5
Cc1ncsc1C(=O)N1CCCC(C(=O)c2ccc3ccccc3c2)C1 (centres undefined),.,-0.9,i,.,-1.4
COC(C[C@H](O)[C@H](C)[C@H](O)COCc1ccccc1)OC,.,5.3,i,79.0*,3.8
N=C1S/C(=C\c2ccco2)C(=O)N1c1nccs1,-0.8,95.2*,+,-1.2,7.0
CCn1nc(C)c(CN2CCCC(CNS(=O)(=O)c3ccc(OC)cc3)C2)c1C (centres undefined),.,-7.4,i,.,-4.9
CCn1c(=N)c(S(=O)(=O)c2ccc(Cl)cc2)cc2c(=O)n3ccccc3nc21,0.6,83.1*,+,-3.4,.
COc1cc2cc(CN(Cc3nnnn3Cc3ccco3)C3CCCCC3)c(=O)[nH]c2cc1OC,1.1,61.3*,+,2.0,12.9
c1coc(-c2nn3c(Cn4nnc5ccccc54)nnc3s2)c1,-0.1,4.7,i,-2.1,38.1*
O=C(CCCOc1ccccc1)Nc1ccc(Cl)cn1,-1.0,-3.5,i,1.1,-11.2
CCOc1ccc(NC(=O)CCN2C(=S)NC(C)(C)CC2C)cc1 (centres undefined),0.8,5.7*,+,-1.9,-49.3
Cn1cccc1/C=C1\SC(=O)N(c2ccc(O)cc2)C1=O,0.5,0.7*,+,-5.4,17.4
COC(=O)C1=C(NC(=O)c2ccc(Br)cc2)CCS1,1.6,4.7,i,-0.9,22.0
COc1cc(C)c(CNc2cccc(C)c2)cc1C,-0.1,0.8,i,-5.7,-9.9
COc1ccc2c(c1O)-c1ccccc1CCN(C)C2,0.3,2.0,i,0.2,-1.7
SMILES,PERK inh,eIF4H inh,PABP FP inh,eIF4E-4G inh,MLLE-PAM2 inh
O=S(=O)(NCCCSc1ccccc1)c1ccccc1F,.,-9.4,i,.,43.3*
CC(=O)Nc1cc(NC(C)=O)cc(C(=O)N2CCCC3CCCCC32)c1 (centres undefined),.,78.9*,+,.,-27.8
Cc1ccc2c(c1C)NC(C)CC2C (centres undefined),3.4*,-2.7,i,-5.0,0.2
COc1cccc(Nc2nnc(SCC3CCCCO3)s2)c1 (centres undefined),0.1,-1.7,i,-0.8,-9.0
O=c1c2ccccc2nc2n1C(CBr)CS2 (centres undefined),1.7,-6.9,i,3.7,24.1
CCCCCC1CCC(C(=O)O)CC1 (centres undefined),1.6,-0.6,i,-4.6,-0.4
Cc1ccc(N2CSC3=C(C#N)C(c4cccs4)CC(=O)N3C2)cc1 (centres undefined),2.1,61.0*,+,0.9,-30.2
CC(=O)Nc1ccc(C(=O)/C=C/c2ccco2)cc1,0.2,?,+,7.1,9.5
Cc1ccccc1-c1cnc(C(O)c2c(C)cccc2C)[nH]1 (centres undefined),.,.,.,.,-10.6
